Several values for one entry are separate records, joined by “and”; a condition that tells them apart may be missing. Equal values may be shown once. Where a name gives a salt, the structure may show the parent alone. The campaign covered roughly 5,800 compounds. About 620 (11%) showed activity. The entries come from a sample that favours actives as a whole. A number with no mark means an inactive call.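 The calls were made as follows: active = score above a cut-off or among the top three wells of a plate; in these data no inactive exceeds 0.85.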
Tested on: primary human hepatic stellate cells (donor 1)
Assay: scaled lipid accumulation score (0 = DMSO-like, 1 = nortriptyline-like); higher = stronger HSC inactivation (lipid re-accumulation), active = hit call of the paper
Conditions: 48 h
[1] = library stock concentration: 3.33 mM
[2] = library stock concentration: 1 mM
[3] = library stock concentration: 10 mM
[4] = library stock concentration: 100 uM
[5] = library stock concentration: 80 uM
[6] = library stock concentration: 400 uM
[7] = library stock concentration: 2 mM
[8] = library stock concentration: 6.8 mM

CCCC(=O)Oc1ccc2[nH]c(C(=O)c3cc4ccccc4[nH]3)cc2c1 [PDGF Receptor Tyrosine Kinase Inhibitor II]
scaled lipid accumulation score [1]: ≤ 0

CC(C)(C)OC(=O)N1CCC(OCc2nc(-c3ccncc3)no2)CC1
scaled lipid accumulation score [2]: 0.013

N#Cc1ccc(NCCNCC(=O)N2CCC[C@H]2C#N)nc1 [NVP DPP 728 dihydrochloride]
scaled lipid accumulation score [3]: ≤ 0

CN1CC[C@]23c4ccccc4N[C@H]1[C@]21CCN(C)[C@H]3Nc2ccccc21 [Calycanthine]
scaled lipid accumulation score: 0.246

CCCC/C=C\CCCCCCCC(=O)OC [Myristoleic Acid methyl ester]
scaled lipid accumulation score [2]: ≤ 0

Cn1cnc(=N)c2[nH]cnc21 [3-Methyladenine]
scaled lipid accumulation score [1]: ≤ 0 | scaled lipid accumulation score [3]: ≤ 0

CCCCC/C=C\C\C=C/C=C/C=C/[C@@H](SC[C@H](NC(=O)CC[C@H](N)C(=O)O)C(=O)NCC(=O)O)[C@@H](O)CCCC(=O)O [Leukotriene C4]
scaled lipid accumulation score [4]: ≤ -0.021

Fc1ccc(C(OCCCc2cnc[nH]2)c2ccc(F)cc2)cc1
scaled lipid accumulation score [3]: 0.81

Cc1nc2c(c(=O)[nH]1)CSCC2
scaled lipid accumulation score [3]: ≤ -0.001

CCCCC/C=C\C/C=C\C/C=C\C/C=C\CCCC(=O)O[C@H](COCCCCCCCCCCCCCCCC)COP(=O)([O-])OCC[N+](C)(C)C [Arachidonoyl-PAF]
scaled lipid accumulation score [2]: ≤ -0.021

CN1C(=O)/C(=C2\Nc3ccccc3\C2=N\O)c2ccc(Br)cc21 [GSK-3 Inhibitor IX, Control, MeBIO]
scaled lipid accumulation score [1]: 1.07 (active)

O=C1Cc2c([nH]c3ccc(Br)cc23)-c2ccccc2N1 [Kenpaullone]
scaled lipid accumulation score [2]: ≤ 0 | scaled lipid accumulation score [1]: ≤ 0 | scaled lipid accumulation score [3]: ≤ -0.055 and 0.348

COC(=O)C(N)CS (configuration not stated) [Mecysteine hydrochloride]
scaled lipid accumulation score [3]: ≤ 0

O=C(O)CCC/C=C\C[C@@H]1[C@@H](/C=C/[C@@H](O)C2Cc3ccccc3C2)[C@@H](F)C[C@@H]1O
scaled lipid accumulation score [2]: ≤ 0

CC(=O)OCC1=C(C(=O)O)N2C(=O)[C@@H](NC(=O)CSc3ccncc3)[C@H]2SC1 [Cephapirin sodium]
scaled lipid accumulation score (library stock concentration: 4.5 mM): ≤ -0.001 | scaled lipid accumulation score [3]: ≤ 0

CCOC(=O)c1ccc(N=Nc2ccc(O)c(CC(=O)O)c2)cc1
scaled lipid accumulation score [2]: ≤ 0

CC#CCC(C)[C@H](O)/C=C/[C@@H]1[C@H]2C/C(=C/CCCC(=O)O)C[C@H]2C[C@H]1O (stereo partly drawn) [5-cis Iloprost]
scaled lipid accumulation score [2]: 0.135

CCCCC[C@H](O)/C=C/[C@@H]1[C@H]2C/C=C\CCCC(=O)O[C@H]2C[C@H]1O [Prostaglandin F2.alpha. 1,9-lactone]
scaled lipid accumulation score [2]: ≤ 0

CCN(CCO)CCCOc1ccc2c(Nc3cc(CC(=O)Nc4cccc(F)c4)[nH]n3)ncnc2c1 [Barasertib (AZD1152-HQPA)]
scaled lipid accumulation score [1]: ≤ 0 | scaled lipid accumulation score [3]: ≤ 0

COc1ccc(Cl)cc1NC(=O)Nc1cc(C)nc2ccccc12 [IGF-1R Inhibitor II]
scaled lipid accumulation score [1]: 0.188

COc1ccc(Cl)cc1NC(=O)Nc1cc(C)nc2ccccc12 [listing 1 of 2 here]
scaled lipid accumulation score [1]: 0.097 | scaled lipid accumulation score [3]: 0.391

COc1ccc(Cl)cc1NC(=O)Nc1cc(C)nc2ccccc12 [listing 2 of 2 here]
scaled lipid accumulation score [3]: 1.1 (active)

CCn1cc(NC(=S)Nc2cc(Cl)ccc2OC)c(C(N)=O)n1
scaled lipid accumulation score [1]: ≤ -0.009 | scaled lipid accumulation score [3]: 0.111

O=C(CCSCc1ccco1)NNC(=O)N1Cc2ccccc2Oc2ccc(Cl)cc21
scaled lipid accumulation score [3]: ≤ 0

CC1CCN=C(N)S1 (configuration not stated) [AMT hydrochloride]
scaled lipid accumulation score [3]: 0.018

CC1CCN=C(N)S1 (configuration not stated)
scaled lipid accumulation score [3]: ≤ 0

O=C(c1ccc(Nc2nccc(-c3cc4ccccc4s3)n2)cc1)N1CCC(N2CCCC2)CC1
scaled lipid accumulation score [3]: 0.18

O=C(c1ccc(Nc2nccc(-c3cc4ccccc4s3)n2)cc1)N1CCC(N2CCCC2)CC1 [IKK Inhibitor VII]
scaled lipid accumulation score [1]: 1.06 (active)

O=C(c1ccc(C(=O)N2CCC(N3CCCC3)CC2)c(Nc2ccccc2)c1)N1CCC(N2CCCC2)CC1
scaled lipid accumulation score [5]: ≤ 0 | scaled lipid accumulation score [6]: ≤ 0 | scaled lipid accumulation score [7]: ≤ 0 | scaled lipid accumulation score [1]: ≤ 0 | scaled lipid accumulation score [3]: 0.002 and ≤ 0

O=C(c1ccc(Nc2nccc(-c3cc4ccccc4s3)n2)cc1)N1CCC(N2CCCC2)CC1 [IKK-16 (IKK Inhibitor VII)] [listing 1 of 2 here]
scaled lipid accumulation score [3]: 0.246

O=C(c1cncc(Br)c1)N1CCC(N2CCCC2)CC1
scaled lipid accumulation score [5]: ≤ 0 | scaled lipid accumulation score [6]: ≤ 0 | scaled lipid accumulation score [7]: ≤ 0 | scaled lipid accumulation score [1]: ≤ -0.009 | scaled lipid accumulation score [3]: ≤ 0

O=C(c1ccc(Nc2nccc(-c3cc4ccccc4s3)n2)cc1)N1CCC(N2CCCC2)CC1 [IKK-16 (IKK Inhibitor VII)] [listing 2 of 2 here]
scaled lipid accumulation score [1]: 1.04 (active)

O=C(Cc1cccs1)N[C@@H]1C(=O)N2C(C(=O)[O-])=C(C[n+]3ccccc3)CS[C@H]12 [Cephaloridine]
scaled lipid accumulation score [3]: ≤ 0

COc1ccc2cc([C@H](C)CO)ccc2c1 [Naproxol]
scaled lipid accumulation score (library stock concentration: 9.2 mM): ≤ 0 | scaled lipid accumulation score [3]: 0.031

O=c1cc(CN2CCOCC2)occ1OCCCCCSc1ccnc2cc(C(F)(F)F)ccc12
scaled lipid accumulation score [1]: ≤ -0.009 | scaled lipid accumulation score [3]: 0.475

CCCCC[C@H](O)/C=C/[C@H]1[C@H](O)CC(=O)[C@@H]1C/C=C/CCCC(=O)O [5-trans Prostaglandin E2]
scaled lipid accumulation score [2]: ≤ 0

COC(=O)Nc1nc2cc(C(=O)c3ccccc3)ccc2[nH]1 [Mebendazol]
scaled lipid accumulation score [8]: 0.097

COC(=O)Nc1nc2cc(C(=O)c3cccs3)ccc2[nH]1 [Nocodazole] [listing 1 of 2 here]
scaled lipid accumulation score [1]: 0.021 | scaled lipid accumulation score (library stock concentration: 6.6 mM): 0.262

COC(=O)Nc1nc2cc(C(=O)c3ccccc3)ccc2[nH]1 [Mebendazole]
scaled lipid accumulation score: ≤ 0 | scaled lipid accumulation score [8]: 0.082 | scaled lipid accumulation score [3]: 0.402 and 0.071

COC(=O)Nc1nc2cc(C(=O)c3cccs3)ccc2[nH]1 [Nocodazole] [listing 2 of 2 here]
scaled lipid accumulation score: 0.883 (active)

CCCNS(=O)(=O)Nc1ncnc(OCCOc2ncc(Br)cn2)c1-c1ccc(Br)cc1 [Macitentan]
scaled lipid accumulation score [1]: ≤ -0.009 | scaled lipid accumulation score [3]: ≤ 0

CCCCCCCCCCCCC/C=C/[C@@H](O)[C@@H](N)CO [Sphingosine]
scaled lipid accumulation score [2]: ≤ -0.021

CCCCCCCCCCCCC/C=C/[C@@H](O)[C@H](CO)N(C)C [N,N-Dimethylsphingosine] [listing 1 of 2 here]
scaled lipid accumulation score [2]: 0.965 (active)

CCCCCCCCCCCCC/C=C/[C@@H](O)[C@H](CO)N(C)C [N,N-Dimethylsphingosine] [listing 2 of 2 here]
scaled lipid accumulation score [2]: 0.185

Nc1nc(NCC2CCC(CNS(=O)(=O)c3cccc4ccccc34)CC2)nc2ccccc12 (configuration not stated)
scaled lipid accumulation score [3]: 0.415

O=C(/C=C/c1ccc(/C=C/C(=O)Nc2ccc(C3=NCCN3)cc2)cc1)Nc1ccc(C2=NCCN2)cc1 [GW 4869 (hydrochloride hydrate)]
scaled lipid accumulation score [2]: 0.115

CCCCC[C@H](O)/C=C/[C@H]1[C@H](O)CC(=O)[C@@H]1C/C=C/CCCC(=O)Oc1ccc(NC(C)=O)cc1 [Prostaglandin E2 p-acetamidophenyl ester]
scaled lipid accumulation score [2]: ≤ 0

C[C@@H](O)CCC[C@H](O)/C=C/C1=C(C/C=C\CCCC(=O)O)C(=O)CC1 [19(R)-hydroxy Prostaglandin B2]
scaled lipid accumulation score [2]: ≤ 0

Fc1ccc([C@@H]2CCNC[C@H]2COc2ccc3c(c2)OCO3)cc1.O=C(O)/C=C\C(=O)O [Paroxetine maleate]
scaled lipid accumulation score [3]: 1.14 (active)

Fc1ccc([C@@H]2CCNC[C@H]2COc2ccc3c(c2)OCO3)cc1.O=C(O)/C=C\C(=O)O [Paroxetine]
scaled lipid accumulation score [3]: 1.02 (active)

CN1CCC(c2c(O)cc(O)c3c(=O)cc(-c4ccccc4Cl)oc23)C1CO (configuration not stated) [Riviciclib]
scaled lipid accumulation score [5]: 0.019 | scaled lipid accumulation score [6]: 0.272 | scaled lipid accumulation score [7]: ≤ -0.001 | scaled lipid accumulation score [3]: 0.002

COC(=O)/C=C/c1cc(O)ccc1O [Methyl 2,5-dihydroxycinnamate]
scaled lipid accumulation score [3]: 0.182

CC#CCOC(=O)c1c(C)nc2sc3c(c2c1N)CCC(O)C3 (configuration not stated) [listing 1 of 2 here]
scaled lipid accumulation score [3]: 1.72 (active)

CC#CCOC(=O)c1c(C)nc2sc3c(c2c1N)CCC(O)C3 (configuration not stated) [listing 2 of 2 here]
scaled lipid accumulation score [3]: 0.882 (active)

Cc1cccc(C2CN(C)CCc3c2cc(O)c(O)c3Cl)c1 (configuration not stated)
scaled lipid accumulation score [3]: 0.086

CCN(CC)CC#CCOC(=O)C(O)(c1ccccc1)C1CCCCC1.Cl (configuration not stated) [Oxybutynin Chloride]
scaled lipid accumulation score [3]: 0.862 (active)

CCN(CC)CC#CCOC(=O)C(O)(c1ccccc1)C1CCCCC1 (configuration not stated) [Oxybutynin chloride]
scaled lipid accumulation score: 0.397 | scaled lipid accumulation score [1]: 0.234 | scaled lipid accumulation score (library stock concentration: 5.1 mM): 0.317 | scaled lipid accumulation score [3]: 0.48

CC[N+](C)(CC)CCOC(=O)C(O)(c1ccccc1)C1CCCCC1 (configuration not stated)
scaled lipid accumulation score [3]: ≤ 0

CCCCC/C=C\C\C=C/C=C/C=C/[C@@H](SC[C@H](N)C(=O)NCC(=O)O)[C@@H](O)CCCC(=O)O [Leukotriene D4]
scaled lipid accumulation score [4]: ≤ -0.014

N#Cc1cc([N+](=O)[O-])c2sc(C(N)=O)[n+]([O-])c2c1 [Polo-like Kinase Inhibitor II, BTO-1]
scaled lipid accumulation score [1]: ≤ 0

CCCCC/C=C\C=C\[C@@H](O)CCCCCCCC(=O)O
scaled lipid accumulation score [4]: ≤ -0.021

O=C(CN=C(c1ccccc1)c1ccccc1)OCc1ccccc1 [N-(diphenylmethylene) Glycine benzyl ester]
scaled lipid accumulation score [2]: 0.004

C#CCCCCCCCCCNC(=O)Oc1cccc(-c2cccc(C(N)=O)c2)c1
scaled lipid accumulation score [2]: ≤ 0

CCC(=O)Nc1cccc(Oc2nc(Nc3ccc(N4CCN(C)CC4)cc3OC)ncc2Cl)c1 [listing 1 of 3 here]
scaled lipid accumulation score [3]: 1.11 (active)

CCC(=O)Nc1cccc(Oc2nc(Nc3ccc(N4CCN(C)CC4)cc3OC)ncc2Cl)c1 [listing 2 of 3 here]
scaled lipid accumulation score [5]: ≤ -0.001 | scaled lipid accumulation score [6]: ≤ -0.001 | scaled lipid accumulation score [7]: ≤ -0.001 | scaled lipid accumulation score [1]: 0.472

C=CC(=O)Nc1cccc(Oc2nc(Nc3ccc(N4CCN(C)CC4)cc3)ncc2Cl)c1
scaled lipid accumulation score [1]: 0.415 | scaled lipid accumulation score [3]: 0.711

COc1cc(N2CCC(N3CCN(C)CC3)CC2)ccc1Nc1ncc(Cl)c(Nc2ccccc2S(=O)(=O)C(C)C)n1
scaled lipid accumulation score [5]: ≤ 0 | scaled lipid accumulation score [6]: 0.087 | scaled lipid accumulation score [7]: 0.571 | scaled lipid accumulation score [3]: 0.613

CCC(=O)Nc1cccc(Oc2nc(Nc3ccc(N4CCN(C)CC4)cc3OC)ncc2Cl)c1 [listing 3 of 3 here]
scaled lipid accumulation score [3]: 0.997 (active)

C=CC(=O)Nc1cccc(Oc2nc(Nc3ccc(N4CCN(C)CC4)cc3OC)ncc2Cl)c1
scaled lipid accumulation score [5]: ≤ 0 | scaled lipid accumulation score [6]: ≤ 0 | scaled lipid accumulation score [7]: 0.172 | scaled lipid accumulation score [1]: 0.507 | scaled lipid accumulation score [3]: 0.707 and 0.265
